VP16 counter: Gal4-VP16 reporter inhibition counter-screen; Drosophila S2 Gal4-VP16 UAS-luciferase, luminescence, 20 h; Potency, µM (highest dose often 53.6 µM), for the others: at the top dose activity, negative = inhibition, hits mostly inhibitors; hit rate 3.5% among 310,000;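 also: Gal4-VP16 expression switched on by copper sulfate through the metallothionein promoter; % is scaled to controls: 0 for no effect and ±100 for the full control effect; nearly all actives have a fitted effect of over 50% in size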
a7 integrin act: integrin-mediated muscular dystrophy alleviation activation | alpha7betagal myoblasts, beta-gal FDG fluorescence, 48 h | Potency, µM (titrated, usually from 38.3 µM), without a hit: at the highest dose activation, most hits filed as activators | hit rate 0.064% among 350,000;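 also: 100% = response of the positive control SU9516; nearly all actives have a fitted effect of over 60% in size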
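Alpha7betagal+/- myoblasts (passage 13) were plated 16-24 hr, then exposed to compounds (1:260 dilution of DMSO stock) for 48 hours at 37C. After MPER lysis, β-galactosidase reporter activity was read as FDG fluorescence (ex 480/em 540) after 30 minutes.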
uPA generation: blocks generation of uPA at the cell surface; hit rate 0.31% among 330,000; Potency, µM (doses to about 38.3 µM), without a hit: at the highest dose activity change, negative = inhibition, most hits filed as inhibitors; cell surface uPA generation assay, qHTS; active = well fitted inhibition curve with a large enough effect; inconclusive = small, poorly fitted or top-dose-only effect; inactive = no such curve, though single readings can be large or run the other way; tested in mouse RAW 264.7 cells; also: % is scaled to controls: 0 for no effect and ±100 for the full control effect; nearly all actives have a fitted effect of over 55% in size
Chronic BCR inh: inhibitors of chronic active B-cell receptor signaling. Potency, µM (doses to about 46.1 µM), inactives show top-dose activity change, negative = inhibition, most hits filed as inhibitors. hit rate 0.05% among 340,000. ABC-DLBCL IkBa-CBG/CBR reporter, luminescence ratio, 4 h. AID 493014; active = well fitted inhibition curve with a large enough effect in the signal ratio, with a control signal flat, not every such curve was filed as active; inconclusive = small, poorly fitted or top-dose-only effect, or effect the other way, or a change in a side signal; the % refers to the signal ratio;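 also: plate controls were basal doxycycline-induced cells for no effect and cells given 10 µM MG132 for full effect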
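Concentration-response series (up to 46 uM) were applied to TMD8 dual-reporter cells for 4 h at 37C with doxycycline. Green/red ratio, after filter-overlap correction, defined %Activity; red signal alone was normalised to basal cells and zero luminescence.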
Mito fusion yeast: inhibitors of mitochondrial division or activators of mitochondrial fusion; S. cerevisiae fusion-defective mutant growth rescue, CellTiterGlo 48 h; Potency, µM (top dose mostly 46.1 µM), without a hit: at the highest dose growth rescue (activation), actives largely listed as activators; hit rate 0.23% among 320,000; also: % of control where 0% means no effect; nearly all actives have a fitted effect of over 45% in size
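Luminescent cell viability in 1536-well qHTS format served as the measure of rescued growth in ts fusion-mutant S. cerevisiae cultured on non-fermentable YPEG for 48 hours at 37C.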
RORg inh: inhibitors of mouse ROR gamma transcriptional activity; hit rate 5.4% among 310,000; Potency, µM (doses to about 53.6 µM), for the others: at the top dose activity change, negative = inhibition, actives largely listed as inhibitors; AID 2551; P51450; Drosophila S2 Gal4-RORgamma UAS-luciferase reporter, 20 h; also: % is scaled to controls: 0 for no effect and ±100 for the full control effect; nearly all actives have a fitted effect of over 60% in size
Target sequence (P51450 whole entry, looked up, the tested form may be a part): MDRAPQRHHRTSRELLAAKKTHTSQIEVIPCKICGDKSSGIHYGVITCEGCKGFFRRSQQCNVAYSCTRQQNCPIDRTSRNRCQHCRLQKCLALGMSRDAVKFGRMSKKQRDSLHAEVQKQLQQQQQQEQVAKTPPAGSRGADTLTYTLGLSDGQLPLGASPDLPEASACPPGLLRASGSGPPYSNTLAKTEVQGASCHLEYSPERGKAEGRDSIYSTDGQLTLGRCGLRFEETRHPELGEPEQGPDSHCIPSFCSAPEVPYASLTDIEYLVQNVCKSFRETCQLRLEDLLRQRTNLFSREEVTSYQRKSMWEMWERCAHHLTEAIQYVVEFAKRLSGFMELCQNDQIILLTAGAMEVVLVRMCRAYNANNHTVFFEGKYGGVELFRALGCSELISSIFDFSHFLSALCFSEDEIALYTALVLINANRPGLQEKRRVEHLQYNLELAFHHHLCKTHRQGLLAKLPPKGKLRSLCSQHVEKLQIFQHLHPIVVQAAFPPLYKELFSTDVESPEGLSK
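Read-out: Photinus luciferase luminescence; inhibitors lower reporter signal. Insect Schneider cells with Gal4-ROR gamma fusion under metallothionein promoter, UAS reporter; 700 uM final copper sulfate induction, 20 hr, ambient temperature.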
* hit, by the source's call; ? = inconclusive; / = no result shown; [ ] = dose if it differs, or a comment. Most compounds without a hit are left out; they make up all but 5.5% or so of the library. Unless noted, calls follow the shape of the dose curve; as a rule, active = well fitted curve in the direction sought with a large enough effect; inconclusive = small, poorly fitted or top-dose-only effect, or another doubt; inactive = no such curve, though single readings can be large; an effect the other way counts as inactive or inconclusive. Potency is read from the fitted curve at half-maximal effect.

SMILES | VP16 counter | a7 integrin act | uPA generation | Chronic BCR inh | Mito fusion yeast | RORg inh
CC1(C)Cc2c(cnn2-c2ccc(F)cc2)C(NC(=O)c2ccco2)C1 (stereo not given) | -7.9% | -29.5% | 6.8% | 0.0% | -0.6% | 0.5%
CCN(CC)CCCn1c(-c2ccccc2)nc2c(NCc3ccccc3)nc(C)nc21 | -0.7% | / | / | / | / | -4.4%
O=C1N[C@@H]2[C@H](CCCCC(=O)Oc3ccc([N+](=O)[O-])cc3)SC[C@H]2N1 | 2.9% | / | / | / | / | 16.2%
COc1ccc(NC(=O)c2ccccc2C)cc1 | -23.6% | 42.7% | -8.3% | ? | -1.5% | -42.2%
COc1cc(Br)c(-c2sc(Nc3ccccc3)n[n+]2-c2ccc(F)cc2)cc1OC | -19.9% | 4.9% | -5.4% | ? | -3.7% | 6.31µM*
Cc1ccccc1C1C=C(c2ccc(Cl)cc2)Nc2nnnn21 (stereo not given) | / | / | / | 0.9% | / | /
CCCN1C2CCCC1CC(NC(=O)Nc1ccc(C(C)C)cc1)C2 (stereo not given) | 12.5% | -52.1% | -3.6% | -19.4% | -3.1% | -37.2%
Cc1cc(C)nc(/N=c2/ssnc2Cl)c1 | ? | -37.4% | 4.0% | 7.9% | -17.4% | 20µM*
COc1ccc(O)c(/C=N/Nc2nc(Nc3ccccc3)nc(-n3nc(C)cc3C)n2)c1 | 0.631µM* | -35.6% | 13.7% | ? | -2.9% | 0.631µM*
Cc1cc(C(=O)NC2CCCc3c2cnn3-c2ccccc2F)nc(C)n1 (stereo not given) | -9.2% | 24.3% | 17.3% | -0.7% | -3.5% | -1.1%
COc1cc(NC(=S)NCC2CCCO2)c(OC)cc1Cl (stereo not given) | 17.8µM* | 0.0% | 2.8% | 0.4% | -2.6% | 10µM*
CCc1ccccc1NC(=S)NCc1ccc2c(c1)OCO2 | 11.2µM* | -17.8%[7.66 µM] | / | 2.0% | -5.5% | 6.31µM*
O=S1(=O)c2ccc(Br)cc2N2CC[C@H](C2)N1Cc1ccc(Cl)cc1 | / | -14.2% | 3.16µM* | / | / | /
COc1cc(/C=N/NC(=O)C2C3CCCCC32C)cc(Br)c1O (stereo not given) | 5.01µM* | 11.7% | -4.7% | ? | 3.0% | 7.08µM*
O=S1(=O)c2ccc(Br)cc2N2CCC[C@@H]2CN1Cc1ccc(Cl)cc1 | / | 10.7% | ? | / | / | /
COc1ccc(-c2nc3ccccn3c2Cl)cc1 | ? | ? | -16.5% | ? | -8.5% | 15.8µM*
Cc1cccc(NC(=O)CSc2nc(C3CC3)nc3ccccc23)c1 | 4.5% | -25.3% | -13.1% | ? | 1.8% | -29.9%
O=C(N=Nc1c(O)[nH]c2ccc(F)cc12)C1COc2ccccc2O1 (stereo not given) | -7.8% | -3.9% | 2.3% | ? | 21.1% | -10.3%
O=c1c2ccccc2[nH]c(=S)n1CCc1ccccc1 | 3.16µM* | 19.8% | 6.3% | ? | 1.0% | 1.58µM*
O=c1cc(-c2ccccc2)[nH]c2ccc(Cl)cc12 | 18.3%[96.6 µM] | / | / | / | / | -2.1%[96.6 µM]
Cc1ccc(C(=O)NC(=S)Nc2ccc(S(=O)(=O)N3CCN(C)CC3)cc2)cc1 | -7.1% | -8.0% | -5.4% | 7.9% | -6.7% | 11.2µM*
N=C1SC(c2ccccc2)C(=O)N1c1ncc(Cc2ccccc2)s1 (stereo not given) | 7.94µM* | -27.6% | 0.7% | 3.4% | 8.9% | 7.08µM*
O=C(NC(=S)Nc1ccccc1)C1CCCCC1 | 3.98µM* | 15.6% | 2.6% | ? | -5.1% | 2.82µM*
Nc1nc2c(ncn2[C@@H]2O[C@H](CO)[C@@H](O)[C@H]2O)c(=O)[nH]1 | -0.5% | / | / | / | / | 1.1%
O=c1cc(-c2cccc(F)c2)[nH]c2ccccc12 | -3.3%[96.6 µM] | -1.3% | ? | 20.6µM* | -3.0% | 24.3%[96.6 µM]
COc1cccc(-n2ccnc2SCC(=O)N2CCCc3ccccc32)c1 | 1.8% | 1.4% | -5.1% | -4.6% | 2.1% | -12.8%
CNC(=S)Nc1cccc([N+](=O)[O-])c1 | 5.9% | 0.2% | -0.8% | -3.2% | 3.2% | 3.1%
